From PubChem
Rows were chosen to be rich in hits. Some 2.4% of all compounds tested hit in one or more screens of this group.
D2 PAM-1 – potentiates the human D2 dopamine receptor allosterically. potentiation, % (test concentration not listed). hit rate 0.23% among 360,000. P14416. AID 624464. DiscoveRx D2 beta-arrestin cells, luminescence, 90 min; 100% = 57 uM dopamine signal; in the data active = potentiation above about 50%; inconclusive = mostly about 30% to 49%
Target sequence (P14416 whole entry, looked up): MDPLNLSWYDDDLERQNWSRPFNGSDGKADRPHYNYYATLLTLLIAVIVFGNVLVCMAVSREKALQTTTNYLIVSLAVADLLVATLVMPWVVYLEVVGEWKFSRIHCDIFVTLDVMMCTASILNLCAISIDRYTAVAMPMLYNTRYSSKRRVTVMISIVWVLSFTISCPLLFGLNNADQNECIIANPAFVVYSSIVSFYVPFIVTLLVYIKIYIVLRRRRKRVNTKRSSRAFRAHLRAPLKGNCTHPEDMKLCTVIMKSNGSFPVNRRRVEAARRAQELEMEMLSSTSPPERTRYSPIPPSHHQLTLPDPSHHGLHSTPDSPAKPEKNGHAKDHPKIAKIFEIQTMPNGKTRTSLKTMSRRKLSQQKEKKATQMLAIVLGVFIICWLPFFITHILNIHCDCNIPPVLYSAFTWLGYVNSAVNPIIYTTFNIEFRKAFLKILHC
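PathHunter D2 cells, attached overnight at 37 deg C, received compound in DMSO plus dopamine at EC20 (50 nM final) for 90 min at 37 deg C. Beta-arrestin recruitment was read as luminescence after 1 h with detection reagent at ambient temperature.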
D2 PAM-2 – positive allosteric modulators of human D2 dopamine receptor; P14416; HEK293 T-REx D2, calcium flux, EC20 dopamine potentiation; potentiation, % at 10 µM; hit rate 0.34% among 340,000;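 active = potentiation over 3 SD above the plate norm, cut at about 30% in these data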; note: 0% is about no effect
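Primary screen. Calcium kinetics in induced HEK293 T-REx D2 cells: compound pre-addition 180 s, EC20 dopamine, 180 s more.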
D2 antagonist – D2 dopamine receptor (human) antagonism | HEK293 TREx D2 cells, calcium flux, dopamine EC80 | inhibition, % at 10 µM | AID 485344 | hit rate 2% among 340,000 | P14416; in the data active = inhibition above about 30%; inactive = below that, where a call was filed; note: 0% is about no effect
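Read-out: kinetic calcium fluorescence (1 cycle/s) in inducible HEK293 T-REx D2 cells after an EC80 dopamine addition that followed 180 s compound preincubation. Loss of the dopamine response indicates antagonism.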
D2 ag-1 – activates the human D2 dopamine receptor. HEK293 T-REx D2 cells, calcium flux agonist mode. activation, % at 2 µM. hit rate 0.53% among 340,000;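 active = activation over 3 SD above normal in the single-dose calcium agonist read, cut at about 30% in these data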; note: 0% is about no effect
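Tetracycline-induced HEK293 T-REx cells with force-coupled D2 receptor, plated overnight at 30 C, loaded with no-wash calcium dye. After a 10 s baseline, compound was pin-added and calcium flux read kinetically for 180 s; calcium rises flagged agonists.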
D2 ag-2 – activates the human D2 dopamine receptor | P14416 | hit rate 0.084% among 360,000 | DiscoveRx PathHunter D2 beta-arrestin, luminescence, 90 min; 100% = 57 uM dopamine signal | activation, % (no concentration beside the values) | AID 624465; in the data active = activation above about 40%; inconclusive = between about 15% and that limit
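DiscoveRx PathHunter D2 beta-arrestin cells (2,100/well) attached overnight, then compound-stimulated 90 min at 37 C in HBSS/10 mM HEPES/0.1% Tween-20 buffer; beta-galactosidase complementation read by luminescence after 1 h at ambient temperature. Dopamine 57 uM final (EC100) as control.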
* marks the source's active call; other numbers are inactive results; ? = inconclusive; / = not tested or not shown.

SMILES | D2 PAM-1 | D2 PAM-2 | D2 antagonist | D2 ag-1 | D2 ag-2
CCn1c(Cc2ccccc2)nnc1SCC(=O)Nc1ccc(N2CCOCC2)c(Cl)c1 | -4 | 13 | 39* | 0 | -1
Cc1nc(NC(=O)CN2CCCCC2)sc1C(=O)N(C)C | -1 | 3 | 7 | 0 | -1
CC(O)CNCCNCc1c(OCc2ccccc2)ccc2ccccc12 (configuration not stated) | -28 | 32* | -7 | -1 | -2
CC(/C=N/NC(=O)c1ccncc1)=C\c1ccccc1 | 9 | -17 | -5 | 0 | -1
CC(C)CNC(=O)C1(C)CCCN1C(=O)c1ccncc1 (configuration not stated) | 9 | / | / | / | ?
CCC(CO)Oc1cc(NCc2ccccc2)c2ncn(C(C)C)c2c1 (configuration not stated) | -16 | / | / | / | 6
Cn1c(=O)c([N+](=O)[O-])c(NCCc2ccccc2)c2ccccc21 | -17 | -13 | 38* | -1 | -6
CCN1CCC(NC(=O)Nc2cccc(C(F)(F)F)c2)CC1 | -22 | -4 | 37* | 0 | -2
CC(=O)Nc1ccc(NC(=O)C(C)OC(=O)CC2CCCC2)cc1 (configuration not stated) | 9 | 1 | 0 | -1 | -2
CCc1nc2ccc(C(=O)NCCN(C)C)cn2c1N(CC)CCOC | -6 | / | / | / | 3
CC(C)Cn1c(CCCNC(=O)c2ccc(F)cc2)nc2ccccc21 | -9 | -26 | 31* | -2 | -2
Cc1cc(C(=O)COC(=O)/C=C/c2ccc(F)cc2)c(C)n1C | -14 | 5 | 2 | 0 | -1
C[C@@H]1CN([C@H](C)CO)S(=O)(=O)c2ccc(C#CC3CCCC3)cc2O[C@H]1CN(C)C(=O)Cc1ccccc1 | -3 | / | / | / | -4
C[C@H](NC(=O)OCc1ccccc1)c1nnc([C@H](C)NC(=O)OCc2ccccc2)o1 | -8 | 9 | 38* | 0 | 6
CCOc1ccc(CCNC(=O)c2ccc3c(c2)N(Cc2ccc(F)cc2)CCS3)cc1 | / | 4 | / | / | /
CC1CCN(CCOCCSc2ccc(Cl)cc2)CC1 | -15 | -31 | 45* | -1 | -4
CCN1CCCC1CNC(=O)c1[nH]c2ccc(OC)cc2c1C (configuration not stated) | -22 | -35 | 40* | / | -5
CN(C)NC(=S)Nc1cccc(Cl)c1 | -2 | 2 | 45* | 1 | 3
CC(C)c1nn2c(=O)cc(COC(=O)c3ccco3)nc2s1 | / | 4 | / | / | /
C=CCN(CC=C)S(=O)(=O)c1ccc(F)cc1 | 11 | -13 | 31* | 1 | -1
N#CC1=C(N)Oc2cc(O)c(Cl)cc2C1c1cccnc1 (configuration not stated) | -5 | 0 | -3 | 14 | 4
CNc1nc(NC)nc(NNC(=O)c2ccccc2)n1 | -10 | / | / | / | 0
COc1ccc(C(=O)NNC(=O)C(=O)Nc2ccc(C)cc2)cc1 | -8 | / | 9 | -3 | -8
CN1CCN(c2nc3c(c(=O)n(C)c(=O)n3C)n2Cc2ccc(Cl)cc2)CC1 | -5 | -6 | -6 | 0 | -1
COc1ccc(-n2c3c(cc(-c4nc(-c5ccc(Cl)cc5)cs4)c2=O)C(=O)CC(C)(C)C3)cc1 | / | 2 | / | 0 | /
SMILES | D2 PAM-1 | D2 PAM-2 | D2 antagonist | D2 ag-1 | D2 ag-2
O=C(O)CCCC(=O)Nc1nc2n(n1)C(c1ccc(F)cc1)CC(c1ccc(Cl)cc1)N2 (configuration not stated) | -9 | -8 | 32* | -1 | -3
COc1ccccc1CCNCc1ccc(OC)c(OCc2ccccc2)c1 | -16 | / | / | / | -2
O=C(CN1CCN(Cc2ccccc2F)C1=O)NC1CCCC1 | -9 | 2 | 40* | 0 | -4
OC(CN1CCOCC1)CN1CCOCC1 | -9 | 11 | 12 | 1 | -2
CCOC(=O)c1c(C)[nH]c(C)c1S(=O)(=O)N1CCN(c2ccccc2OC)CC1 | / | -5 | / | 0 | /
O=C(NCCc1ccccc1)C1CCN(S(=O)(=O)c2cccc3nsnc23)CC1 | -19 | 2 | -14 | -1 | -1
CC(=O)c1sc2nsc(SCCN3CCOCC3)c2c1N | -3 | -3 | 6 | 0 | -3
COc1ccc2c(c1)C(C)CC(C)(C)N2C(=O)CSc1nc2ccccc2s1 (configuration not stated) | 17 | -6 | 14 | 0 | -4
Cc1ccc(S(=O)(=O)CCC(=O)OCc2nc(N)nc(Nc3ccccc3C)n2)cc1 | ? | 21 | -2 | 0 | -2
Fc1ccc(N2CCN(Cc3c[nH]c4ccccc34)CC2)cc1 | / | -23 | 93* | 2 | /
CCOC(=O)c1[nH]c(C)c(CCC(=O)NCc2ccc(N(C)C)cc2)c1C | / | 3 | / | 2 | /
COc1cc(/C=C2\SC(N3CCc4ccccc4C3)=NC2=O)cc(OC)c1OC | -23 | -29 | 56* | 0 | -8
CCC(C)(C)NC(=O)C(c1cccn1C)N(C(=O)Cn1nnc2ccccc21)c1ccc(OC)cc1OC (configuration not stated) | -12 | 1 | 30* | 0 | -3
Cc1cccc(C(=O)N[C@H](C(=O)NCCc2ccc(Cl)cc2)C(C)C)c1 | -2 | -12 | 38* | -1 | -2
O=C1C=C(c2cc(F)ccc2F)C[C@@H](c2ccc(Cl)cc2)C1 | -5 | 2 | 9 | -1 | -6
CCN1CCN(Cc2ccc(OC)c(OCc3ccccc3)c2)CC1 | -15 | -19 | 0 | 0 | -2
Clc1ccc(CN2CCC(c3ccccc3)CC2)cc1 | -55 | -26 | 85* | -1 | 1
COc1ccccc1NC(=O)c1ccc(NC(=O)c2ccco2)cc1 | 1 | -20 | -14 | 0 | -3
CCc1ccccc1NC(=S)NC1CC2CCC(C1)N2Cc1ccco1 (configuration not stated) | -24 | -11 | 7 | -1 | 0
Cc1ccc(Oc2nc(-c3ccccc3)ncc2S(=O)(=O)c2ccc(C)cc2)cc1 | 0 | 2 | 40* | -1 | 0
O=c1cc(N2CCCCC2)c(-c2ccccc2)nn1Cc1c(Cl)cccc1Cl | -10 | 16 | 32* | 0 | -4
COc1cccc(-c2cnc3c(NC=O)cc(-c4ccccc4Oc4ccccc4)cn23)c1 | -11 | / | / | / | -4
Cc1ccc(C(=O)NNC2=Nc3cccc4cccc2c34)cc1 | -25 | -25 | 71* | 0 | -3
